For assay [1], the system named is Sodium/Iodide Symporter (NIS), SLC5A5 (gene 6528). The assay can be described thus: CPHEA_Stoker_NIS_Inhibition_RAIU: CPHEA's Radioactive Iodide Uptake (RAIU) Assay for Sodium/Iodide Symporter (NIS) Inhibition, Stoker and Laws Labs (AID 2283841). The method in brief:
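Iodide uptake through human NIS is measured in an engineered HEK293T line. Cells take up 125I (329pM final) for 2 hours at room temperature alongside chemicals at 0.001–100uM. Retained radioactivity is counted, and the signal is expressed against DMSO controls.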

Assay [2] addresses chicken Estrogen Receptor (ERa), ESR1 (gene 396099) (UniProt P06212). The experiment in a line: ATG_chERa_XSP2: Attagene TRANS-FACTORIAL Multi-Species (XSP2) HepG2 Assay for chicken Estrogen Receptor (ERa) (AID 2283817).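 Note: actives raise reporter signal above DMSO so AC50 reflects ER activation.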 The method in brief: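 Transiently transfected HepG2 cells expressing chimeric chicken ERa-GAL4 reporter units, dosed 24 h with 3 nM 6-alpha-fluorotestosterone and 1.5 nM norgestrel present. Reporter mRNA measured by RT-PCR and capillary electrophoresis; gain-of-signal fitted relative to DMSO.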

Assay [3] concerns chicken Androgen Receptor (AR), gene 422165. The experiment in a line: ATG_chAR_XSP2: Attagene TRANS-FACTORIAL Multi-Species (XSP2) HepG2 Assay for chicken Androgen Receptor (AR) (AID 2283819).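 Note: hits raise reporter mRNA above DMSO so potency is for activation.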 The method in brief:
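HepG2 cells transiently transfected with chicken AR–GAL4 chimeric reporter constructs, stimulated with 3 nM 6-alpha-fluorotestosterone plus 1.5 nM norgestrel, dosed 24 h. Reporter mRNA quantified by RT-PCR and capillary electrophoresis; gain of signal fitted versus DMSO.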

The subject of assay [4] is zebrafish Estrogen Receptor (ER2b), gene 317733. The assay can be described thus: ATG_zfER2b_XSP2: Attagene TRANS-FACTORIAL Multi-Species (XSP2) HepG2 Assay for zebrafish Estrogen Receptor (ER2b) (AID 2283823).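 Note: fitted upward as reporter gain over DMSO so potency reflects activation.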 The method in brief: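 Cells used were HepG2, transiently transfected with chimeric nuclear receptor-Gal4 reporter units. After 24 h of chemical treatment, reporter transcripts were amplified by RT-PCR, labelled and sized by capillary electrophoresis, with induction analysed relative to DMSO.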

Assay [5] can be described thus: ATG_M_32_XSP2: Attagene TRANS-FACTORIAL Multi-Species (XSP2) HepG2 Assay for M19 Transcription Factor (Internal Marker) (AID 2283826). The gist of the method:
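Transfected HepG2 (multiplexed GAL4-UAS reporters), 24 h chemical exposure, 3 nM 6-alpha-fluorotestosterone + 1.5 nM norgestrel added. RNA → oligo(dT) RT → PCR → 6-FAM primer extension → HpaI cut → CE. Fitted upward vs DMSO.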

Assay [6] has as its system frog Estrogen Receptor (ER2), gene 100174814. The experiment in a line: ATG_frER2_XSP2: Attagene TRANS-FACTORIAL Multi-Species (XSP2) HepG2 Assay for frog Estrogen Receptor (ER2) (AID 2283828). The gist of the method: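 HepG2 cells transiently transfected with multiplexed GAL4-UAS reporter units expressing chimeric frog ER2–Gal4 protein; reporter mRNA measured 24 h after chemical dosing by RT-PCR, fluorescent labeling and capillary electrophoresis. Gain-of-signal fitted relative to DMSO baseline.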

Assay [7] concerns the target Peroxisome proliferator-activated receptor gamma (Homo sapiens) (UniProt P37231). The experiment in a line: ATG_hPPARg_XSP2: Attagene TRANS-FACTORIAL Multi-Species (XSP2) HepG2 Assay for human Peroxisome Proliferator-activated Receptor gamma (PPARg) (AID 2283829).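 Note: actives raise reporter mRNA above DMSO so AC50 reflects PPARg activation.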 The gist of the method:
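After transfecting HepG2 with GAL4-UAS reporter constructs, cells are dosed for 24 h; total RNA is reverse-transcribed, PCR-amplified, FAM-labeled, HpaI-digested and resolved by capillary electrophoresis. Activity is measured as mRNA induction relative to DMSO.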

The target of assay [8] is Nuclear receptor subfamily 1 group I member 2 (Mus musculus) (UniProt O54915). The experiment in a line: ATG_mPXR_XSP2: Attagene TRANS-FACTORIAL Multi-Species (XSP1) HepG2 Assay for mouse Pregnane X Receptor (PXR) (AID 2283831). The gist of the method: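 Reporter transcripts were quantified by RT-PCR, FAM primer extension, HpaI digestion and capillary electrophoresis after 24 h of chemical exposure in transiently transfected HepG2 cells carrying chimeric receptor-GAL4 constructs; DMSO served as baseline.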
Sequence of Nuclear receptor subfamily 1 group I member 2 (Mus musculus) (O54915 whole entry, looked up, the tested form may be a part): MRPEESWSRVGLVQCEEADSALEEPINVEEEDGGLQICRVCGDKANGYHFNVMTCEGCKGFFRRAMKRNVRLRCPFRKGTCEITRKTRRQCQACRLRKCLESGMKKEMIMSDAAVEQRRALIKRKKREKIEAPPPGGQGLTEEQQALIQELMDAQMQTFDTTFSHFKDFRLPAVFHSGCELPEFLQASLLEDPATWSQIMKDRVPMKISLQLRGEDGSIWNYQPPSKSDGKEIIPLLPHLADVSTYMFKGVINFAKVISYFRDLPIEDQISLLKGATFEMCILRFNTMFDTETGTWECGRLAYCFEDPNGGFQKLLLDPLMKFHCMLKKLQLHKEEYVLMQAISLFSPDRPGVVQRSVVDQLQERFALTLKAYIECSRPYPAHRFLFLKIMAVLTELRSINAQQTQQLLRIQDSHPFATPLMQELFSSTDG

Assay [9] concerns the target zebrafish Thyroid Hormone Receptor alpha (TRa), thraa (gene 30670) (UniProt Q98867). The experiment in a line: ATG_zfTRa_XSP2: Attagene TRANS-FACTORIAL Multi-Species (XSP1) HepG2 Assay for zebrafish Thyroid Hormone Receptor alpha (TRa) (AID 2283832).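 Note: actives raise zebrafish TRa-Gal4 reporter transcript above DMSO baseline.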 The gist of the method:
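HepG2 cells transiently transfected with multiplexed GAL4-UAS reporter units expressing chimeric NR-Gal4 proteins; 24 h after dosing, reporter mRNA measured by RT-PCR, FAM labelling, HpaI digestion and capillary electrophoresis; gain of signal versus DMSO baseline.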

For assay [10], the system named is zebrafish Peroxisome Proliferator-activated Receptor gamma (PPARg), gene 557037. The experiment in a line: ATG_zfPPARg_XSP2: Attagene TRANS-FACTORIAL Multi-Species (XSP2) HepG2 Assay for zebrafish Peroxisome Proliferator-activated Receptor gamma (PPARg) (AID 2283833).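 Note: actives increase reporter signal over DMSO so AC50 reflects activation.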 The method in brief:
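Multi-species TRANS format in HepG2, 24 h dosing; medium also contained 3 nM 6-alpha-fluorotestosterone and 1.5 nM norgestrel to stimulate androgen receptor. Zebrafish PPARg-GAL4 induced reporter mRNA was measured by RT-PCR/capillary electrophoresis.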

Assay [11] is described as follows: ATG_M_61_XSP2: Attagene TRANS-FACTORIAL Multi-Species (XSP2) HepG2 Assay for M61 Transcription Factor (Internal Marker) (AID 2283835; active = hit-call score of the fitted dose curve at least 0.9, where 1 is the maximum; inactive = score below 0.9;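 note: active means a rise in signal above the DMSO baseline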). The gist of the method: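 HepG2 cells transiently transfected with multiple GAL4-UAS reporter units; reporter mRNA measured 24 h after dosing by RT-PCR, fluorescent labelling and capillary electrophoresis. Medium contained 3 nM 6-alpha-fluorotestosterone and 1.5 nM norgestrel; internal marker, DMSO baseline.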

The target in assay [12] is frog Thyroid hormone Receptor alpha (TRa), thra-a (gene 397942) (UniProt P15204). The experiment in a line: ATG_frTRa_XSP2: Attagene TRANS-FACTORIAL Multi-Species (XSP2) HepG2 Assay for frog Thyroid hormone Receptor alpha (TRa) (AID 2283839). The gist of the method:
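Transfect HepG2 with multiple reporter units (GAL4-UAS), dose chemical, incubate 24 h. Isolate RNA, reverse-transcribe, PCR-amplify reporter, label with 6-FAM by primer extension, digest with HpaI, run capillary electrophoresis; induction scored against DMSO.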

Assay [13] relates to zebrafish Estrogen Receptor (ER2a), gene 317734. The experiment in a line: ATG_zfER2a_XSP2: Attagene TRANS-FACTORIAL Multi-Species (XSP2) HepG2 Assay for zebrafish Estrogen Receptor (ER2a) (AID 2283818).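 Note: hits raise reporter mRNA so AC50 reflects activation of zebrafish ER2a.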 The gist of the method:
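HepG2 cells transiently transfected with GAL4-UAS reporter units and chimeric zebrafish ER2a-Gal4, exposed 24 h; medium contains 3 nM 6-alpha-fluorotestosterone and 1.5 nM norgestrel. Reporter mRNA quantified by RT-PCR, HpaI digestion, capillary electrophoresis; gain versus DMSO.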

The test system of assay [14] is turtle Thyroid Hormone Receptor, alpha (TRa), gene 101949057. The experiment in a line: ATG_trTRa_XSP2: Attagene TRANS-FACTORIAL Multi-Species (XSP1) HepG2 Assay for turtle Thyroid Hormone Receptor, alpha (TRa) (AID 2283834).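 Note: hits raise reporter mRNA over the DMSO baseline so AC50 marks activators.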 The gist of the method: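 Transfection of HepG2 with multiple reporter transcription units, then chemical dosing for 24 h. Total RNA was reverse-transcribed, reporter sequences PCR-amplified and FAM-labelled, then sized by capillary electrophoresis. DMSO served as baseline.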

Assay [15] in a line: ATG_XTT_Cytotoxicity_XSP2: Cytotoxicity Assessment in the Attagene TRANS-FACTORIAL Multi-Species (XSP2) HepG2 Assay (AID 2283837). The gist of the method: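 HepG2 cells, transiently transfected with multiple reporter constructs, exposed to chemical for 24 h. Cell number assessed with XTT fluorescence read-out; loss of signal fitted relative to DMSO.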

Structures are written as SMILES. “And” between values parts separate entries of the source, which are not always exact repeats. Equal entries are not always repeated. Results filed as inconclusive are left out. Where a structure was tested more than once in an assay, its records may differ in their call. The source made the active and inactive calls. Rule for the calls, unless noted: active = hit-call score of the fitted dose curve at least 0.9, where 1 is the maximum; inconclusive = response in the unintended direction; inactive = score below 0.9.

Sequence of Peroxisome proliferator-activated receptor gamma (Homo sapiens) (P37231 whole entry, looked up, the tested form may be a part): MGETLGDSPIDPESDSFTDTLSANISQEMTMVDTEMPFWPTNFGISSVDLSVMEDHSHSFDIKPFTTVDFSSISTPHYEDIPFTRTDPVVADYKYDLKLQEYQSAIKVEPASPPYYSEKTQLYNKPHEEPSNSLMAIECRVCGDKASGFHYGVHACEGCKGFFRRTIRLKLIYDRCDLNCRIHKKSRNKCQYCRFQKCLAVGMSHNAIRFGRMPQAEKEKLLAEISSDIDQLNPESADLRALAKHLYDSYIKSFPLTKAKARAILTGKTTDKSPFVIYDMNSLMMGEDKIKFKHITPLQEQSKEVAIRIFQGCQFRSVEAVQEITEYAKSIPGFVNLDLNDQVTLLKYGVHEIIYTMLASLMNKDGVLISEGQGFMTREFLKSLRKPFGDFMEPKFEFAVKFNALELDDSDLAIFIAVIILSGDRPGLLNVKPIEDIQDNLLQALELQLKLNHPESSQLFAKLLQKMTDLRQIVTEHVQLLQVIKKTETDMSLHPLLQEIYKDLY
Sequence of zebrafish Thyroid Hormone Receptor alpha (TRa), thraa (gene 30670) (Q98867 whole entry, looked up, the tested form may be a part): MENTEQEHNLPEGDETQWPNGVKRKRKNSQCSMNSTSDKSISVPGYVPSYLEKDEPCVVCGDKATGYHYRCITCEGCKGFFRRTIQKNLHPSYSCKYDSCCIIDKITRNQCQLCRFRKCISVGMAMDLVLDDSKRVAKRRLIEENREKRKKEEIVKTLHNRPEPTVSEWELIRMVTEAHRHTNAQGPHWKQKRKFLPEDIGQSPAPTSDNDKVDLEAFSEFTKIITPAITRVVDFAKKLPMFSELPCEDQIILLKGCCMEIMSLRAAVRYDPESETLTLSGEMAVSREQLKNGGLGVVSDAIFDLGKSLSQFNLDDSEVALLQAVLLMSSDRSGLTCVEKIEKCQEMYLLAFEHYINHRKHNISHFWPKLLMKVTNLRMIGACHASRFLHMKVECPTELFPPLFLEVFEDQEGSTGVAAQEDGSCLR
Sequence of chicken Estrogen Receptor (ERa), ESR1 (gene 396099) (P06212 whole entry, looked up, the tested form may be a part): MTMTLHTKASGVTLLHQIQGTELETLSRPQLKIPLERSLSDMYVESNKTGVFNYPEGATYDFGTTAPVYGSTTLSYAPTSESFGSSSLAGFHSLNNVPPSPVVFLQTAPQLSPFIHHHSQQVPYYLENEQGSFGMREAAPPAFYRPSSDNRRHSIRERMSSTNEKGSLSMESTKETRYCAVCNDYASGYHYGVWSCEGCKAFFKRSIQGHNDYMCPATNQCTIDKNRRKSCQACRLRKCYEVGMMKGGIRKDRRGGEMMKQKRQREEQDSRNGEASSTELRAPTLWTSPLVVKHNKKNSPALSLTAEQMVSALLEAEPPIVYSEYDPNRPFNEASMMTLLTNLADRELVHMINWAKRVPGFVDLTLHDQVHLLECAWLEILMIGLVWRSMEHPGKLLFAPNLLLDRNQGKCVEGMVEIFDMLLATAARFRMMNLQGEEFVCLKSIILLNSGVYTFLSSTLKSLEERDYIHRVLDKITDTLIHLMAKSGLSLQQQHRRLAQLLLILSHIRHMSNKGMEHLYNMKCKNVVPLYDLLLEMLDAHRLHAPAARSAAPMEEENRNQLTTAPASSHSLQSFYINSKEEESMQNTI
Sequence of frog Thyroid hormone Receptor alpha (TRa), thra-a (gene 397942) (P15204 whole entry, looked up, the tested form may be a part): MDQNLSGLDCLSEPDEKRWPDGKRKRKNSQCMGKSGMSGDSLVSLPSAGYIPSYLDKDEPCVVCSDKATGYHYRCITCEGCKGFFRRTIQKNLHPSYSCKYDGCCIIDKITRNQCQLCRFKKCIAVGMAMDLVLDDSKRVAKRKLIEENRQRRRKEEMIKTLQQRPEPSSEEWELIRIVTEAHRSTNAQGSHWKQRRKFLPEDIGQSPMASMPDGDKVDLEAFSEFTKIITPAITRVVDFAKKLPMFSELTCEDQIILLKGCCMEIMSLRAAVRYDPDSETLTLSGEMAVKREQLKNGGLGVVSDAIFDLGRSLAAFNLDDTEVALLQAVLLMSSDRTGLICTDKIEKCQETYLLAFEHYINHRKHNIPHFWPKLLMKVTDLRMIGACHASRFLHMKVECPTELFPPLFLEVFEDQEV

As for `C=C(C)[C@H]1Cc2c(ccc3c2O[C@@H]2COc4cc(OC)c(OC)cc4[C@@H]2C3=O)O1`, the concentration at half-maximal activity (AC50) (as a rule, the concentration giving half of the maximal activity seen) in assay [1] is 0.0708 µM (active).

Turning to `FC(F)C(F)(F)OCC(Cn1cncn1)c1ccc(Cl)cc1Cl` (configuration not stated), in assay [1], the result was inactive.

For `CCc1cccc(C)c1N(C(=O)CCl)C(C)COC` (configuration not stated), the compound was classed as inactive in assay [2], in assay [3], in [4], in assay [5], in assay [6] and in assay [9]. Also, the call in assay [10], in [11] and in assay [12] was inactive. Moreover, the half-maximal activity concentration (AC50) in assay [7] was 55.8 µM (active); in assay [8] it was 3.96 µM (active).

For `CCOP(=O)(NC(C)C)Oc1ccc(SC)c(C)c1` (configuration not stated), the AC50 in assay [2] is 31.1 µM (active); in assay [13], 100 µM (active); in assay [4], 65.5 µM (active) and 43.8 µM (active); in assay [6], 100 µM (active) and 69 µM (active); in assay [7], 43.6 µM (active) and 36.6 µM (active); in assay [8], 4.34 µM (active) and 4.75 µM (active). Further, the AC50 in [10] is 100 µM (active). In addition, the compound was called inactive in assay [2], in assay [13], in assay [5], in [9], in assay [10] and in [14]. Besides, the call in assay [11], in [15] and in [12] was inactive.

As for `CC1(C(=O)Nc2ccc(O)c(Cl)c2Cl)CCCCC1`, in assay [1], the outcome was inactive.

Turning to `O=[N+]([O-])c1cc(C(F)(F)F)c(Cl)c([N+](=O)[O-])c1Nc1ncc(C(F)(F)F)cc1Cl`, the concentration at half-maximal activity (AC50) in assay [1] was 6.41 µM (active).

As to `CC(COc1ccc(Oc2ccccc2)cc1)Oc1ccccn1` (configuration not stated), the result in assay [1] was inactive.

The values are drawn from PubChem BioAssay (EPA / NIEHS).
